Source: PubChem BioAssay
Records with an inconclusive call do not appear. Activity calls are given as the source filed them. Unless noted, the limit is not given here; nearly all actives have AC50 up to about 26 µM.

Tests used:
[1] = growth inhibition of DIPG glioma cells, dose response, cell-based, SU-DIPG-XVII, MIPE5.0, CellTiter-Glo, qHTS (AID 1347060); settings: SU-DIPG-XVII viability, CellTiter-Glo ATP luminescence;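 as to AC50: cells exposed to compound for 48 hours before viability readout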
[2] = growth inhibition of DIPG glioma cells, dose response, cell-based, SU-DIPG-XIII, MIPE5.0, CellTiter-Glo, qHTS (AID 1347064; cut-off not given, nearly all actives have AC50 up to about 23 µM;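 as to AC50: cells exposed to compound for 48 hours before the viability read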); settings: SU-DIPG-XIII viability, CellTiter-Glo ATP luminescence
[3] = viability loss in pontine glioma line – cell-based, SU-DIPG-XXV, MIPE5.0, CellTiter-Glo, qHTS, dose response (AID 1347065); settings: CellTiter-Glo ATP luminescence;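 also: cells exposed to compound for 48 hours before ATP readout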
[4] = JHH-DIPG-1 glioma cell viability, MIPE5.0 library, CellTiter-Glo luminescence, qHTS (AID 1347067); settings: JHH-DIPG-1 glioma viability, CellTiter-Glo ATP luminescence;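 also: cells exposed to compound for 48 hours before readout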
[5] = SU-DIPG-XXV glioma cell viability, MIPE5.0 library, qHTS (AID 1347068; cut-off not given, nearly all actives have IC50 up to about 30 µM;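 as to IC50: cells exposed to compound for 48 hours before viability readout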)
[6] = sensitizers of A549 cells to miR-34 induction, primary screen, imaging, A549 dox-inducible miR-34, nuclei and caspase counts (AID 1347080;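 active = compounds whose cell count with miR-34 switched on is under 0.7 times the count with it off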); settings: A549 miR-34 inducible, Hoechst nuclei count, 48 h
[7] = survival rescue of mitochondrial mutant cells in low glucose, primary screen, MELAS cybrids, Rieske KO mouse fibroblasts, CellTiter-Glo (AID 1508586;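 active = mean z-score across replicates of 1.96 or higher in either the MELAS or the Rieske mutant cell line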;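 also: z relative to plate mean and SD of compound and empty wells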)

COc1cc(C(=O)NC2CCN(C)CC2)c(F)cc1Nc1ncc2c(n1)N(C1CCCC1)CC(F)(F)C(=O)N2C
AC50 [1]: 0.0934 µM (active)
AC50 [2]: 1.86 µM (active)
AC50 [3]: 0.118 µM (active)
AC50 [4]: 20.9 µM (active)
IC50 [5]: 4.17 µM (active)

CC(=O)c1ccc2c(c1)c1cc(C(C)=O)ccc1n2CCNC(C)C
AC50 [1]: 2.95 µM (active)
AC50 [2]: 4.68 µM (active)
AC50 [3]: 3.32 µM (active)
AC50 [4]: 2.63 µM (active)
IC50 [5]: 5.9 µM (active)

COC(=O)N1CC2(CC2)C[C@H](C(=O)NO)[C@H]1C(=O)N1CCN(c2ccccc2)CC1
outcome [1]: inactive
outcome [2]: inactive
outcome [3]: inactive
outcome [4]: inactive
outcome [5]: inactive

CC(C)c1c2cc(-c3ccnc(NC4CCC(NC5CCOCC5)CC4)n3)ccc2nn1C (stereo unspecified)
AC50 [1]: 0.417 µM (active)
AC50 [2]: 0.372 µM (active)
AC50 [3]: 0.468 µM (active)
AC50 [4]: 0.417 µM (active)
IC50 [5]: 0.525 µM (active)

CC(C)n1cc(-c2ccc3c(c2)N(C)CC3)c2c(NS(=O)(=O)c3ccn(C)n3)ccnc21
outcome [1]: inactive
outcome [2]: inactive
outcome [3]: inactive
outcome [4]: inactive
outcome [5]: inactive

COC(=O)Nc1cc(Nc2cc(NC3CC3)c3ncc(C#N)n3n2)c(Cl)c(N2CCN(C)CC2)c1
AC50 [1]: 5.25 µM (active)
AC50 [2]: 3.72 µM (active)
AC50 [3]: 2.63 µM (active)
AC50 [4]: 2.95 µM (active)
IC50 [5]: 23.5 µM (active)

O=C(/C=C\n1cnc(-c2cc(C(F)(F)F)cc(C(F)(F)F)c2)n1)NNc1cnccn1
AC50 [1]: 1.66 µM (active)
AC50 [2]: 16.6 µM (active)
AC50 [3]: 4.17 µM (active)
AC50 [4]: 16.6 µM (active)
IC50 [5]: 14.8 µM (active)

Cn1ncc(Cl)c1-c1cc(C(=O)N[C@H](CN)Cc2ccc(F)c(F)c2)sc1Cl
AC50 [1]: 18.6 µM (active)
AC50 [2]: 2.35 µM (active)
AC50 [3]: 1.32 µM (active)
AC50 [4]: 16.6 µM (active)
IC50 [5]: 16.6 µM (active)

CC(C)c1c(-c2ccccc2)nc2c(C#N)c[nH]n2c1=O
outcome [1]: inactive
outcome [2]: inactive
outcome [3]: inactive
outcome [4]: inactive
outcome [5]: inactive

CCN1C(=O)N2Cc3cc(OC)cc(OC)c3[C@@H](C)C=C2C12CCN(Cc1cc(C)cc(C)c1)CC2
AC50 [1]: 20.9 µM (active)
AC50 [2]: 18.6 µM (active)
AC50 [3]: 14.8 µM (active)
AC50 [4]: 18.6 µM (active)
IC50 [5]: 20.9 µM (active)

N#Cc1ccc(N(Cc2ccc(Br)cc2)n2cnnc2)cc1
outcome [1]: inactive
outcome [2]: inactive
outcome [3]: inactive
outcome [4]: inactive
outcome [5]: inactive

CN1C(=O)[C@@H](NC(=O)c2cc(Cc3ccccc3)on2)COc2ccccc21
outcome [1]: inactive
outcome [2]: inactive
outcome [3]: inactive
outcome [4]: inactive
outcome [5]: inactive

O=C(NC[C@H](O)CN1CCc2ccccc2C1)c1cc(NC2COC2)ncn1
AC50 [1]: 23.5 µM (active)
outcome [2]: inactive
outcome [3]: inactive
outcome [4]: inactive
outcome [5]: inactive

CN1CCN(Cc2ccc(Nc3ncc(Cl)c(Nc4ccccc4S(=O)(=O)N(C)C)n3)cc2)CC1
AC50 [1]: 0.191 µM (active)
AC50 [2]: 0.241 µM (active)
AC50 [3]: 0.135 µM (active)
AC50 [4]: 0.382 µM (active)
IC50 [5]: 0.382 µM (active)

CCCC(CCC)C(=O)Nc1ccn([C@@H]2O[C@H](CO)[C@@H](O)C2(F)F)c(=O)n1
AC50 [1]: 4.68 µM (active)
outcome [2]: inactive
outcome [3]: inactive
outcome [4]: inactive
outcome [5]: inactive

C[C@@H](Oc1cc(C(=O)Nc2ccc(C(=O)N3CCN(C)CC3)cc2)nnc1N)c1c(Cl)ccc(F)c1Cl
AC50 [1]: 0.118 µM (active)
AC50 [2]: 0.417 µM (active)
AC50 [3]: 0.742 µM (active)
AC50 [4]: 16.6 µM (active)
IC50 [5]: 7.42 µM (active)

Nc1nc(Nc2ccc3c(c2)CC[C@@H](N2CCCC2)CC3)nn1-c1cc2c(nn1)-c1ccccc1CCC2
AC50 [1]: 9.34 µM (active)
AC50 [2]: 16.6 µM (active)
AC50 [3]: 6.61 µM (active)
AC50 [4]: 20.9 µM (active)
IC50 [5]: 26.3 µM (active)

CN(C)c1ccc(-c2nc3ncc(Cl)c(N4CCN(CC(=O)Nc5nccs5)CC4)c3[nH]2)cc1
AC50 [1]: 2.29 µM (active)
AC50 [2]: 7.23 µM (active)
AC50 [3]: 3.23 µM (active)
AC50 [4]: 2.29 µM (active)
outcome [5]: inactive
fold change ([6]; stronger effect = lower value, cell number ratio, induced over uninduced): 1.06 (inactive)
fold change ([6]; measured here: relative caspase fold change +Dox/-Dox): 0.825
cell count ([6]; measured here: total cells with miR-34 induction, stronger effect = lower value): 2120
cell count ([6]; measured here: total cells without miR-34 induction): 2000
z-score ([7]; MELAS cybrid survival, CellTiter-Glo 48 h, stronger effect = higher value): 2.54 (active)
z-score ([7]; Rieske KO mouse fibroblast survival, CellTiter-Glo 72 h): -0.697
